# Screening results as filed in PubChem BioAssay.
# Rows were chosen to be rich in hits. Some 0.96% of all compounds tested hit in one or more screens of this group.
# Fluorescein fluor – qHTS Assay for Spectroscopic Profiling in Fluorescein Spectral Region | Compound autofluorescence, 480/540 nm, fluorescein-equivalent; stronger effect = higher value | max fluorescein-equivalent concentration, M | hit rate 0.91% among 59,000; in the data active = max fluorescein-equivalent concentration above about 10 nM; inconclusive = between about 1.1 nM and that limit
#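 Autofluorescence profiling; 100 mM Tris, pH 8.0; incubation 15 min at RT; ex/em 480/540 nm; result as fluorescein-equivalent concentration.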
# A488 autofl – qHTS Assay for Spectroscopic Profiling in A488 Spectral Region; compound autofluorescence, A488 spectral region, dye equivalency; Compound Type: qHTS ECL - MLSMR; max dye equivalency, M; hit rate 0.1% among 59,000; AID 591, 2007
#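 Readout is A488 dye-equivalent concentration, calibrated by a per-plate six-point Alexa 488 series. Compounds in 100 mM Tris buffer pH 8.0 were incubated 15 min at room temperature. Plates were imaged using 480 nm excitation/540 nm emission filters.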
# Rhodamine fluor – qHTS Assay for Spectroscopic Profiling in Rhodamine Spectral Region; Rhodamine-region fluorescence, 547/598 nm, Tris buffer; stronger effect = higher value; max dye-equivalent concentration, M; hit rate 0.05% among 59,000; in the data active = max dye-equivalent concentration above about 11 nM; inconclusive = between about 1.1 nM and that limit
#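 Intensities are converted to rhodamine-equivalent concentration using a six-point rhodamine standard on each plate. Compounds sit 15 min at room temperature in 100 mM Tris buffer, pH 8.0; read uses the 547/598 nm excitation/emission pair.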
# A647 fluor – qHTS Assay for Spectroscopic Profiling in A647 Spectral Region; max dye-equivalent concentration, M; Compound fluorescence, A647 channel (570/671 nm), Tris buffer; 59,000 tested, under 10 active;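 note: values scaled relative to a standard on each plate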
#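 Buffer was dispensed, compounds and Alexa 647 standards were pin-transferred, and plates sat 15 min at room temperature. Intensity at 570/671 nm was then converted to dye-equivalent concentration using the plate's A647 standard curve.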
# Resorufin fluor – qHTS Assay for Spectroscopic Profiling in Resorufin Spectral Region | AID 588, 2007 | max dye-equivalent concentration, M | Compound fluorescence, resorufin region 547/598 nm, buffer; stronger effect = higher value | hit rate 0.04% among 59,000
#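 Intrinsic fluorescence profiled in the resorufin window (ex 547 nm, em 598 nm) after 15 min at room temperature in pH 8.0 Tris buffer (100 mM); responses normalized against a six-point resorufin standard series as dye-equivalent concentration.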
# TexasRed autofl – qHTS Assay for Spectroscopic Profiling in Texas Red Spectral Region | max dye-equivalent concentration, M | Compound fluorescence, Texas Red channel, 547/618 nm; stronger effect = higher value | AID 587, 2007 | hit rate 0.06% among 59,000; in the data active = max dye-equivalent concentration above about 10 nM; inconclusive = between about 1.1 nM and that limit
#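 Pin-transferred compounds and Texas Red standards go into 100 mM Tris buffer, pH 8.0. After 15 min at room temperature, plates are imaged with 547/618 nm filters. Each value is a dye-equivalent concentration derived from the per-plate dye curve.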
# * hit, by the source's call; i = inactive; ? = inconclusive; ! = repeats disagree. Unless noted, the rule behind the calls is not given here.
SMILES,Fluorescein fluor,A488 autofl,Rhodamine fluor,A647 fluor,Resorufin fluor,TexasRed autofl
CN(C)c1ccc(/C=C/c2ccncc2)cc1,1.2e-08M*,i,i,2.6e-08,i,i
CCOC(=O)c1ccc2[nH]cc(C(C)=O)c(=O)c2c1,2.2e-08M*,i,i,1.1e-08,i,i
COc1ccc(CCN(C)CCC[C@@](C#N)(c2cc(OC)c(OC)c(OC)c2)C(C)C)cc1OC,?,i,i,3.7e-08,i,i
C[C@@]12CC[C@@H]3[C@H](CCC4=CC(=O)CC[C@]43C)[C@@H]1CC[C@@H]2C(=O)COS(=O)(=O)c1ccc(Br)cc1,?,i,i,3.3e-08,i,i
Cc1c(Nc2nc3ccccc3nc2NS(=O)(=O)c2ccccc2)c(=O)n(-c2ccccc2)n1C,i,i,i,1e-09,i,i
COc1ccc(CNC(=O)c2cc3c(=O)n4ccccc4nc3n(Cc3cccnc3)c2=N)cc1,1.1e-07M*,?,i,4.1e-08,i,i
CCN1C(=S)SC(=O)C1=C1C=C(C)N(CCOC)C(C)=C1,1.1e-08M*,i,i,1e-09,i,i
Cc1cc(-c2ccco2)n2c(nc3ccccc32)c1C#N,6e-08M*,?,i,1e-09,i,i
O=C1NC(=O)[C@@H]2C3c4ccccc4C=CN3[C@H](C(=O)c3cccs3)[C@H]12 (stereo partly drawn),2.4e-08M*,i,i,1.4e-09,i,i
Cc1nc(NCCCn2ccnc2)c2ccccc2n1,?,i,i,8.4e-09,i,i
CCOC(=O)C1CCN(c2nc3ccccc3nc2C(C#N)C(=O)OC(C)COC)CC1 (stereo not drawn),?,i,i,1.5e-09,i,i
COC(=O)c1ccc2c(c1)NC(=O)C(N1CCCC1)S2 (stereo not drawn),?,i,i,3.5e-08,i,i
COC1=CC(=O)C[C@@H](C)[C@@]12Oc1c(Cl)c(OC)cc(OC)c1C2=O,i,i,i,2.1e-08,i,i
CN(C)c1ccc(N/C=C/C(=O)c2ccc(F)cc2)cc1,2.4e-08M*,i,i,1e-09,i,i
CN(CCO)C(=O)c1cccc2c1-c1ccccc1C2=O,i,i,i,1.2e-08,i,i
CN1CC=C2C(C#N)=C(N)C(C#N)(C#N)[C@H](c3cccc(Cl)c3)C2C1 (stereo partly drawn),4.1e-08M*,?,i,4.8e-09,i,?
NS(=O)(=O)c1cc2c(cc1Cl)N[C@@H](CC1CCCC1)NS2(=O)=O,i,i,i,1e-09,i,i
CN(C)CCCOc1nn(Cc2ccccc2)c2ccccc12,1.9e-08M*,i,i,2.3e-08,i,i
CSc1ccc(C2C(C#N)=C(N)Oc3c2ccc(=O)c2c(C)oc(C)c32)cc1 (stereo not drawn),?,i,i,7.5e-09,i,i
CCOC(=O)C1CCCN(c2nc3ccccc3nc2C(C#N)C(=O)OC(C)C)C1 (stereo not drawn),2.3e-07M*,1.4e-08M*,i,2.5e-08,i,i
C=CCn1c(=S)[nH]c2ccc(Br)cc2c1=O,1.9e-08M*,i,i,7.9e-09,i,i
N=c1c(C(=O)NCc2ccco2)cc2c(=O)n3ccccc3nc2n1Cc1ccccc1,1.9e-08M*,i,i,3.4e-08,i,i
N=c1c(C(=O)NCc2ccco2)cc2c(=O)n3ccccc3nc2n1Cc1ccc(Cl)cc1,?,i,i,3.2e-09,i,?
O=C(/C=C\c1ccc(O)c(O)c1)O[C@H]1C[C@@](O)(C(=O)O)C[C@H](O)[C@@H]1O,i,i,i,2.4e-08,i,i
CC1=CC(C#N)(C#N)C(C#N)(C#N)C(c2ccccc2)N1 (stereo not drawn),9.2e-08M*,?,2.8e-08M*,1.7e-09,2e-08M*,3.4e-08M*
